# In the supplement of paper PMC6555819:
# Columns and labels:
# Test in all cases: PBM binding z-score (relative to random genomic background probes); higher = stronger binding; sequences stand for … in GC…GCGATTGACAGCGTAGAATGAAGG
# [1] = test system: PPARg:RXRa DBDmut IVT, anti-RXR (DBD mutation: RXRa K156A/R161A, NR concentration 270 nM, RXRa partner concentration 90 nM)
# Summary of the method: (§1)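 Probes were double-stranded and carried 34-nt variable regions with direct-repeat seeds, single-nucleotide variants, half-site ablations and random human genomic background sequences, printed on custom Agilent 4×180K protein-binding microarrays. Arrays were incubated 1 h with ligand-free nuclear receptor dimers in PBS pH 7.4, 2% milk, 0.02% Triton X-100, 1 mM DTT, 0.2 mg/mL BSA and 0.4 mg/ml salmon testes DNA. Antibodies against each partner (one per run) detected binding, and scanned fluorescence was regression-normalized. Binding z-scores use the random background probes as reference.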
# [2] = test system: PPARg:RXRa IVT, anti-PPARg (NR concentration 270 nM, RXRa partner concentration 90 nM)
# Summary of the method: as §1
# [3] = test system: PPARg DBDmut:RXRa IVT, anti-PPARg (DBD mutation: PPARg1 K132A/R137A, NR concentration 270 nM, RXRa partner concentration 90 nM)
# Summary of the method: as §1
# [4] = test system: PPARg DBDmut IVT, anti-PPARg (DBD mutation: PPARg1 K132A/R137A, NR concentration 270 nM)
# Summary of the method: as §1
# [5] = test system: PPARg homodimer (NR concentration 180 nM)
# Summary of the method: as §1
# [6] = test system: PXR:RXRa (NR concentration 270 nM, RXRa partner concentration 90 nM)
# Summary of the method: as §1
# [7] = test system: PXR homodimer (NR concentration 270 nM)
# Summary of the method: as §1
# [8] = test system: RARa:RXR (NR concentration 270 nM, RXRa partner concentration 90 nM)
# Summary of the method: as §1
# [9] = test system: RARa homodimer (NR concentration 270 nM)
# Summary of the method: as §1
# [10] = test system: RARb:RXRa (NR concentration 270 nM, RXRa partner concentration 90 nM)
# Summary of the method: as §1
# [11] = test system: RARb homodimer (NR concentration 270 nM)
# Summary of the method: as §1
# [12] = test system: RARg:RXRa (NR concentration 270 nM, RXRa partner concentration 90 nM)
# Summary of the method: as §1
# [13] = test system: RARg homodimer (NR concentration 270 nM)
# Summary of the method: as §1
# [14] = test system: RXRa DBDmut IVT, anti-RXR (DBD mutation: RXRa K156A/R161A, NR concentration 90 nM)
# Summary of the method: as §1
# [15] = test system: THRa:RXRa (NR concentration 90 nM, RXRa partner concentration 90 nM)
# Summary of the method: as §1
# [16] = test system: THRa homodimer (NR concentration 90 nM)
# Summary of the method: as §1
# [17] = test system: VDR homodimer (NR concentration 270 nM)
# Summary of the method: as §1
# [18] = test system: RXRa homodimer (NR concentration 180 nM)
# Summary of the method: as §1
# [19] = test system: VDR:RXRa (NR concentration 270 nM, RXRa partner concentration 90 nM)
# Summary of the method: as §1
Sequence,PBM binding z-score [1],PBM binding z-score [2],PBM binding z-score [3],PBM binding z-score [4],PBM binding z-score [5],PBM binding z-score [6],PBM binding z-score [7],PBM binding z-score [8],PBM binding z-score [9],PBM binding z-score [10],PBM binding z-score [11],PBM binding z-score [12],PBM binding z-score [13],PBM binding z-score [14],PBM binding z-score [15],PBM binding z-score [16],PBM binding z-score [17],PBM binding z-score [18],PBM binding z-score [19]
AGTCAAAGTTCATCTAGGTAACGAAAGATATGCT,0.744,4.11,1.97,1.3,3.18,5.26,6.53,4.34,2.16,5.15,3.88,5.82,6.19,4.79,3.24,0.383,5.04,,
ATCGAAAGGTCGACGAGGAGAGTATACACCGTTT,0.291,1.39,1.26,0.739,1.33,2.4,0.432,3.03,0.544,3.66,2.37,,3.81,1.18,2.27,-0.0264,0.681,3.91,3.3
CCTAGTTGGTCAGGAGGCCACACACCGGATATGA,0.654,1.37,0.117,-0.424,0.805,-0.041,0.627,-0.174,0.55,1.23,1.51,0.776,1.23,-0.19,0.326,0.708,0.435,,
TAGCCAAGGTCATTCAGGGGCCAGTATAGAAAGC,1.73,3,1.11,0.966,3.14,4.91,1.43,5.72,0.389,5.06,4.08,,6.27,4.05,4.08,1.75,3.99,5.47,5.28
CCTACTGGGCCAAAGGACATTGATTCCAATGCTC,4.14,4.09,-0.131,-0.115,0.47,-0.488,-0.554,-0.324,-0.235,0.93,0.475,,0.664,-0.27,-0.11,-0.145,-0.13,0.166,-0.439
CGAACTAGGTGATTGACAGGACAGTGAATAGTAA,6.28,5.92,0.852,0.609,0.553,-0.082,0.228,0.0788,0.46,0.167,0.647,,0.266,0.246,0.755,0.252,0.00262,-0.176,-0.0545
ATCGAATGGTCGAGGTGAGTATAGAGAAAGGGAA,-0.483,0.658,1.03,0.73,0.372,-0.283,0.0857,0.0342,0.112,0.541,0.319,,0.76,-0.577,0.936,0.55,-0.57,0.118,-0.226
TCTAGTTGGTCATGGAGGTCACACACGACGGGTA,2.58,3.96,1.39,1.01,3.56,4.8,2.15,4.97,2.88,3.77,4.43,4.86,5.01,1.01,3.61,2.8,3.38,,
